Test results reported in PubChem BioAssay AID1851 (National Center for Advancing Translational Sciences (NCATS), 2009).
Several values for one entry are separate records, joined by “and”; a condition that tells them apart may be missing. Equal entries are not always repeated. Screen size: about 16,000 compounds; about 2,600 (16%) were called active. Roughly 20% stayed inconclusive and do not appear here. A selection follows. Unmarked numbers belong to inactive results. Calls come from the whole dose curve; as a rule, active = well fitted curve in the direction sought with a large enough effect; inconclusive = small, poorly fitted or top-dose-only effect, or effect the other way; inactive = no such curve, though single readings can be large or run the other way.

What follows are compounds tested against Cytochrome P450 2D6 (Homo sapiens) (UniProt P10635) (assay: Cytochrome panel assay with activity outcomes). Details: recombinant CYP, pro-luciferin dealkylation, luminescence, p450-cyp2d6; series mostly up to 57.1 µM; activity, negative = inhibition: at the top concentration.
% is set by controls: 0 for no effect and ±100 for the full control effect.

Cytochrome P450 2D6 (Homo sapiens), sequence (P10635 whole entry, looked up): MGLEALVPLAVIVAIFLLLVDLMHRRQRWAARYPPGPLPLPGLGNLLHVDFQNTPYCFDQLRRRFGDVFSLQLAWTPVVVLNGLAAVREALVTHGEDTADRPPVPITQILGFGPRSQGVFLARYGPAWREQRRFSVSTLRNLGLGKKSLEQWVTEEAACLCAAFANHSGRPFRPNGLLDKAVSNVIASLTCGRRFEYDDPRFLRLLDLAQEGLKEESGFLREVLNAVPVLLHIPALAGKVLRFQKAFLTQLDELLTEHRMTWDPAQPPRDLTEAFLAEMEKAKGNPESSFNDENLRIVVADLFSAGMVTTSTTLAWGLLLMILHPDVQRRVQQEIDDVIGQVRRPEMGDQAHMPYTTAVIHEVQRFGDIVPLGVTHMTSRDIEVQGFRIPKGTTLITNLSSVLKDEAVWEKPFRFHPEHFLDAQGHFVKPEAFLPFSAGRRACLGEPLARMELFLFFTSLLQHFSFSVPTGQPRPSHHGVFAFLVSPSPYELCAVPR

Compound | activity, negative = inhibition | AC50
O=C(c1csnn1)N1CCC2(CCCN(c3ccc(-c4ccccc4)cc3)C2)CC1 | -2.24% | 
N#C/C(=C\N1CCNC1=S)C(=O)c1ccc2ccccc2c1 | -0.81% [at 11.4 µM] | 
Cc1ccc(S(=O)(=O)N(CCCN2CCCC2=O)Cc2cc3c(C)ccc(C)c3[nH]c2=O)cc1 |  | 14.1 µM (active)
CN(C)CCCN1c2ccc3ccccc3c2Sc2cccc(Cl)c21 |  | 0.501 µM (active)
CC1CCC2(CC1)N=C(N)Nc1nc3ccccc3n12 (configuration not stated) |  | 2.82 µM (active)
CCC(=O)c1ccc(OCC(O)CN(CCc2ccccc2)Cc2ccccc2)cc1 (configuration not stated) |  | 1 µM (active)
CC(=O)O[C@H]1C2=CO[C@H](C)[C@H]3[C@H]4C5=C([C@H](O)[C@H]6O[C@@H]6C5=O)[C@H](O[C@H]4C)[C@@]23C(=O)[C@H]2O[C@@H]21 | 17.5% [at 11.4 µM] | 
CON1C(=O)C(=O)N(OC)C(C)(C)C1C (configuration not stated) | 3.21% | 
COc1ccc(C2=NOC(C(=O)Nc3ccc(C(C)=O)cc3)C2)cc1OC (configuration not stated) | -2.71% | 
CCC(C)(C)n1nnnc1C(C(C)C)N(CCCO)Cc1cc2cc(C)ccc2[nH]c1=O (configuration not stated) | -18.4% | 
COC(=O)C1=C(N)Oc2cc(C)n(CC3CCCO3)c(=O)c2C1c1ccccc1OC (configuration not stated) | 0.229% | 
Cc1ccccc1-c1nc(NC2CCNCC2)c2ccccc2n1 | -3.84% | 
Nc1nc2ncc(CNc3ccc(C(=O)N[C@@H](CCC(=O)O)C(=O)O)cc3)nc2c(=O)[nH]1 | 4.78% [at 25.6 µM] | 
COC(=O)Cn1cnc(=O)c(C#N)c1/C=C/N(C)C | 3.9% | 
COC(=O)c1ccc(C(=O)OC)c(NC(=S)N2CCN(c3ccccc3)CC2)c1 | -16.5% | 
COc1ccc(N(CC(=O)NCc2cccc(OC)c2)S(=O)(=O)c2c(C)noc2C)cc1 |  | 14.1 µM (active)
c1cncc(-c2cncnc2-n2ccnc2)c1 | -0.954% | 
Cn1cc(-c2nc3cnc(Oc4cccc(Cl)c4)nc3n(CCC#N)c2=O)c2ccccc21 | -4.89% | 
CCOC(=O)c1cnn(CCOC(=O)C(C)(C)C)c1NC(=O)C(C)(C)C | -4.94% | 
Cc1cc(C)cc(OCC(=O)NNC(=O)c2cc(C)[nH]n2)c1 | 2.9% | 
O=C(O)[C@@H](Cc1c[nH]c2ccccc12)C(=O)NO | 4.35% [at 11.4 µM] | 
COc1cc(C(=O)Oc2ccccc2/C=N/NC(=O)c2ccc(C)cc2)cc(OC)c1OC | 38% | 
CC1CCC(=NNC(=O)Cc2ccccc2)CC1 (configuration not stated) | -22% | 
Cc1nc2cnc(Oc3cccc(Cl)c3)nc2n(C[C@H]2CCCO2)c1=O | 4.36% | 
COc1ccc(C(C(=O)NC2CCCC2)N(C(=O)c2snc(-c3ccc(F)cc3)c2N)c2ccccc2)cc1 (configuration not stated) | 14.7% | 
[O-][n+]1c(CN2CCCCC2)nc2cccc3c2c1-c1ccccc1-3 | -13.1% [at 11.4 µM] | 

Compound | activity, negative = inhibition | AC50
CCCCCCCCCCCCCCCCCCOC[C@@H](COP(=O)([O-])OCC[N+](C)(C)C)OC | 3.16% | 
Oc1ccc(-c2[nH]ncc2-c2ccc(Cl)cc2)c(O)c1 |  | 8.91 µM (active)
COc1ccc(C(=O)N2CCC3(CCCN(Cc4ccccc4)C3)CC2)cc1 |  | 7.94 µM (active)
O=C(COc1ccc2ccccc2c1)NNC(=O)Cc1cccc2ccccc12 | -1.19% | 
COC(=O)CSc1ncc(OC)c(OC)n1 | -7.49% | 
Cc1cc(C(F)F)n2nc(C(=O)Nc3cccnc3Cl)nc2n1 | -5.89% | 
Cc1cccc(C)c1OC[C@@H](N)C(C)C |  | 15.8 µM (active)
Cn1c(=O)c(-c2ccc(F)c(F)c2)nc2cncnc21 | -1.7% | 
O=C(c1cccc(F)c1)N1CCC2(CCCN(Cc3nccs3)C2)CC1 | 2.76% | 
Cc1nc2cccc([N+](=O)[O-])c2n1CCCN(C)C | 3.67% [at 11.4 µM] | 
C[N+]1(C)CCc2cc3c(cc2[C@@H]1[C@@H]1C(=O)Oc2c1ccc1c2OCO1)OCO3 |  | 12.6 µM (active)
COc1ccc(C(=O)NCc2cn3ccccc3n2)cc1 | 1.48% | 
Oc1ccc2ccccc2c1/C=C\c1ccc2c(Br)cc(Br)c(O)c2n1 | -2.53% [at 11.4 µM] | 
CC1=C(C(=O)Nc2cccnc2)C(c2cccnc2)n2nc(-c3cccs3)nc2N1 (configuration not stated) | 11.8% | 
O=C(CO)N/N=C/c1ccccc1F | 27.7% | 
Clc1ccccc1-c1nc(NCc2cccs2)c2ccccc2n1 |  | 12.6 µM (active)
CN1c2ccccc2Oc2c(c(=O)n(C)c(=O)n2C)C1c1cccc([N+](=O)[O-])c1 (configuration not stated) | 14.5% | 
COc1ccc(OC)c2[nH]c(=O)c(CCNC(=O)COc3ccccc3)cc12 | -8.87% | 
O=C(O)CCCCCNC(=O)c1ccncc1 | -0.821% | 
S=C(NCc1ccco1)N1CCN(Cc2ccco2)CC1 |  | 7.94 µM (active)
CN(C)c1ncc2nc(-c3ccccc3)c(=O)n(Cc3ccc(F)cc3)c2n1 | -8.66% | 
N#Cc1cccc(NC(=O)N2CCCC3(CCN(C(=O)c4csnn4)CC3)C2)c1 | -2.2% | 
C#CCCCO/N=C1/[C@H]2O[C@@H]2[C@@H](O)[C@H]2[C@H]1CCn1c(=O)n([C@@H](CC)c3ccccc3)c(=O)n12 | -15.4% [at 11.4 µM] | 
CC(=O)NCCNc1ncnc2ccc(-c3ccc4c(c3)OCO4)cc12 |  | 10 µM (active)
COc1ccccc1CNc1nc(-c2ccccc2CN(C)C)nc2ccccc12 |  | 10 µM (active)
O=c1cnc2cnc(N3CCOCC3)nc2n1CCc1ccccc1 | -11% | 

Compound | activity, negative = inhibition | AC50
CCC1(C)Cc2c(sc3nnn(CC(=O)Nc4cccc5ccccc45)c(=O)c23)CO1 (configuration not stated) |  | 15.8 µM (active)
CC(=O)c1ccc(NC(=O)C2CC(c3ccc(F)cc3)=NO2)cc1 (configuration not stated) | -28.2% | 
N[C@@H](Cc1ncccn1)C(=O)O | -1.91% [at 11.4 µM] | 
Cc1ccc(C2C(C(=O)c3ccco3)=C(O)C(=O)N2c2nnc(C)s2)cc1 (configuration not stated) | -4.53% | 
Cn1c(=O)n(C)c2cc(/C=N/NC(=O)c3ccc(Cl)cc3Cl)ccc21 | 11.9% | 
CO[C@H]1OC[C@@]2(C)[C@@H]3C4=C(CN2C(=O)OC(C)(C)C)[C@H](C)[C@H](CO)[C@H](CO)[C@H]4CC[C@H]13 | -0.655% | 
Cc1ccc(-c2cc(C(=O)NN=C3CCCC3)c3ccccc3n2)cc1 | -21.4% | 
COC(=O)[C@@]1(Cc2ccc(F)cc2)[C@H]2c3cc(C(=O)N4CCCC4)n(CCc4ccc(OC)c(Br)c4)c3C[C@H]2CN1C(=O)c1ccccc1 | -7.09% | 
CN(C)CC/C=C1\c2ccccc2COc2ccccc21 |  | 15.8 µM (active) and 3.16 µM (active) and 3.98 µM (active)
Cc1ccc(NC2c3ncccc3C(=O)N2Cc2ccc(F)cc2)cc1 (configuration not stated) | -10.5% | 
CC(C)SC(=N)N | -10% | 
CCCCSC(=S)N(C)C1CCS(=O)(=O)C1 (configuration not stated) | -20.3% | 
Cc1ccc(C)c(Cn2cnc3c(cnn3C(C)(C)C)c2=O)c1 | 29.5% | 
CS(=O)(=O)N1CCC[C@@]2(CCN(C(c3ccccc3)c3ccccc3)C2)C1 |  | 3.98 µM (active)
COCCn1c(=O)c(C)nc2cnc(N3CCNCC3)nc21 | -1.98% | 
Cn1cccc1C(=O)N1CCC[C@@]2(CCN(Cc3ccccc3)C2)C1 |  | 2 µM (active)
CCOc1cc(/C=C2\CCC/C(=C\c3cc(Cl)c(O)c(OCC)c3)C2=O)cc(Cl)c1O | -20.4% | 
O=C(Nc1nnc(SCc2ccc(Cl)cc2Cl)s1)C1COc2ccccc2O1 (configuration not stated) | -7.07% | 
O=c1c(-c2ccccc2)c(O)c2cccc3c2n1CCC3 | 1.79% | 
COc1ccc(C2CC(=O)c3cnc(Nc4cc(C)cc(C)c4)nc3C2)cc1 (configuration not stated) | -11.6% | 
COc1cccc(Nc2ncc3nc(-c4ccc(F)cc4)c(=O)n(C)c3n2)c1 | -1.2% | 
Cc1ccc(C)c(NC(=O)C2C3CCCC2C3c2ccccc2)c1 (configuration not stated) |  | 2.82 µM (active)
Cc1cccc(C)c1NC(=O)CSc1nc(C)c(CC(=O)c2ccc(Br)cc2)c(C)c1C#N | -9.75% | 
CC(C)NC(=O)N1CC[C@@]2(CCCN(C(=O)c3cccn3C)C2)C1 | 6.81% | 
O=S(=O)(O)c1ccc2c(N=Nc3cccc4ccccc34)c(O)c(S(=O)(=O)O)cc2c1 | 5.03% [at 11.4 µM] | 
C=C(C)C1CC=C(C)/C(=N/NC(=O)c2ccc(NC(=O)c3cccc(C)c3)cc2)C1 (configuration not stated) | -15.3% | 

Compound | activity, negative = inhibition | AC50
N[C@@H](C(=O)O)c1cc(O)ccc1Cl | 4.25% | 
Cc1ccc2c(c1)[C@@H]1CN(C)CC[C@@H]1N2S(=O)(=O)c1ccc(F)cc1 |  | 14.1 µM (active)
Cc1cnc(CNc2ncncc2-c2ccc(C(=O)N(C)C)cc2)cn1 | 2.19% | 
CC(C)n1cc(/C=C2/SC(=O)N(CC(=O)Nc3ccc4c(c3)OCO4)C2=O)c2ccccc21 | -9.43% | 
COc1cc(/C=C2\SC(=S)N(Nc3ccccc3)C2=O)cc(OC)c1OC | -10.3% | 
Cc1cc(N2C(=O)C(O)=C(C(=O)c3cccs3)C2c2cccc(O)c2)no1 (configuration not stated) | -3.43% | 
CCN(CC)C(=O)c1ccc(O)c(OC)c1 | 3.15% [at 25.6 µM] | 
CC(C)Oc1ccc(C(=O)Nc2ccc(NC(=O)c3ccco3)c(Cl)c2)cc1 | -23.4% | 
CCCCCCc1nc2ccccc2c(=O)n1NC(=O)c1c(O)c2c(n(CC(C)C)c1=O)CCCC2 | 22.7% | 
COc1cccc(-c2nccc(-n3ccnc3)n2)c1 |  | 7.94 µM (active)
CSc1nsc(SC)c1NC(=O)Nc1ccccn1 | 20.4% | 
Cc1cc(NC(=O)NC(=O)c2ccc(F)cc2F)n[nH]1 | -17.9% | 
C[N+](C)([O-])CCC=C1c2ccccc2CCc2ccccc21 | -5.43% [at 11.4 µM] | 
CN(C)C(=O)c1ccc(-c2nccc(NCc3cccnc3)n2)cc1 | -5.03% | 
CSC1=N/C(=C\c2ccc3c(c2)OCO3)C(=O)S1 | -11.1% | 
Cc1ccc(CSc2nc3c(c(SCC(=O)O)n2)CCCC3)cc1 | 22.3% | 
COC(=O)C1=C(NC(=O)c2cccc(OC)c2)CCS1 | -19.5% | 
COc1cc(CN2CCN(C(=O)CC(C)C)CC2)cc(OC)c1OC | -10.3% | 
COCC(=O)N1CCC[C@@]2(CCN(C(=O)Nc3cccc(F)c3)C2)C1 | -0.151% | 
O=C(N/N=C/c1ccco1)/C(=C/c1cccc([N+](=O)[O-])c1)NC(=O)c1ccccc1 | -15.4% | 
CC(=O)c1c(C)nc(-c2ccccc2)n1O | 4.36% | 
CCCCN(C(=O)NC(=O)Nc1ccccc1OCC)S(C)(=O)=O | -22.9% | 
COc1cccc(Cn2c(=O)c(-c3ccc(Cl)cc3)nc3cnc(N4CCN(C)CC4)nc32)c1 | 3.1% | 
O=C(O)/C=C/C(=O)Nc1ccccc1-c1ccccc1 |  | inactive
